These entries were drawn from the full list.
aSyn UTR act = Activators via SNCA 5'UTR binding, MLPCN | activity score, % (tested at 7.5 µM), hits read low | alpha-synuclein 5'UTR reporter, activators screen | AID 1814, 2009 | 300,000 compounds, 7.1% hits; in the data active = activity score below about -60%
* = called active by the depositor.

SMILES	aSyn UTR act
COc1ccc2c(c1)oc(=O)c1cc(OC)ccc12	-182*
Cc1ccccc1C(=O)NCC(=O)c1ccccc1	-135*
COc1ccccc1Nc1nc(-c2cccc([N+](=O)[O-])c2)cs1	-77*
Cc1ccc(NC(=O)Cn2nnc3ccccc3c2=O)cc1	-93*
O=C(Nc1ccc(Br)cc1)c1ccco1	-154*
Cc1ccc2sc(N3CCN(C(=O)c4ccc([N+](=O)[O-])o4)CC3)nc2c1C	-76*
CCn1c(=O)c2cc(C(=O)NCCCOC)sc2c2ccccc21	-85*
O=C(CSc1ccc2ccccc2c1Br)Nc1cccc(S(=O)(=O)NC2=NCCCCC2)c1	64
Cc1nc2oc(C(=O)c3ccccc3)c(N)c2c2c1COC(C)(C)C2	-83*
CC(CS(=O)(=O)c1ccccc1[N+](=O)[O-])N1CCOCC1 (configuration not stated)	-70*
COc1ccsc1NC(=O)OCc1ccc(Cl)cc1	-69*
CCOC(=O)N1CCC(NC(=O)c2oc3c(F)cccc3c2C)CC1	-62*
Nc1cc2ccncc2c2ccccc12	-71*
CC1CC1C(=O)Nc1ccc(-c2ccccc2)cc1 (configuration not stated)	-152*
Cc1nc2nc(-c3ccccc3)nn2c(C)c1C	-105*
O=S(=O)(c1cccs1)N1CCCc2cccc(O)c21	-82*
Cc1cccc(NC(=O)c2cnc3scc(C)n3c2=O)c1	-181*
O=c1cc(/C=C/c2ccccc2)oc2ccccc12	-205*
O=C(N=c1nc2ccccn2s1)c1ccccc1	-180*
COc1ccc(NC(=O)CSc2ccc3c4c(cccc24)C(=O)c2ccccc2-3)cc1	-65*
Clc1ccc(OCc2cn3ccccc3n2)c2ncccc12	-158*
CC(=O)Nc1cccc(C(=O)/C=C/c2ccc[nH]2)c1	-90*
O=C(NC(=O)c1ccccc1O)c1ccc(C(F)(F)F)cc1	-69*
CSCC(=O)Nc1nc(-c2ccc3c(c2)OCCO3)cs1	-117*
CN(C)CCN(C(=O)c1ccc(S(=O)(=O)N(C)c2ccccc2)cc1)c1nc2cc3c(cc2s1)OCCO3	-64*
SMILES	aSyn UTR act
COC(=O)c1ccc(NC(=O)Nc2ccc(F)cc2)cc1	-141*
CC1=CC(C)(C)Nc2ccccc21	92
COc1ccc(OC)c(C(=O)/C=C/c2ccccc2C(F)(F)F)c1	-198*
CCOC(=O)c1sc(NC(=O)c2ccc3ncsc3c2)nc1C	-89*
O=C(CNC(=O)c1ccccc1O)N/N=C/c1cc(Br)ccc1OC(=O)/C=C/c1ccco1	68
CN1/C(=C\C=C2/C(=O)Oc3ccccc3C2=O)C(C)(C)c2ccccc21	-123*
Clc1ccc(-c2nc(NCCN3CCOCC3)c3ccccc3n2)cc1	-90*
COc1ccc(/C=C2\N=C(SC)N(C)C2=O)cc1	-63*
O=c1cc(-c2ccccc2)nc2cc(-c3ccc(Br)cc3)[nH]n12	-94*
CC(C)c1ccc2[nH]c(O)c(N=NC(=O)c3ccc(CSc4nncn4C)cc3)c2c1	-72*
Cc1ccc(-c2ccnc3c(Cl)c(C)nn23)cc1	69
COC(=O)c1ccc(N)nc1	-79*
Cc1cccc(N/N=C(\C(N)=O)C2=NC(C)(C)Cc3ccccc32)c1	59
CC(C)COc1ccc(C(=O)Nc2sc3c(c2C(=O)O)CC(C)(C)OC3)cc1	63
COc1ccc(C(=S)Nc2ccc(C)cc2)cc1	-153*
COc1cc(O)oc1C=Nc1ccc(C(F)(F)F)cc1	-89*
Cn1c(=O)c(C(=O)NC2CCCCCC2)c(O)c2ccccc21	-72*
O=C(Cn1cnc2c(oc3ccccc32)c1=O)c1ccccc1	-106*
O=C(Nc1nc2ccccc2[nH]1)c1ccccc1F	108
Cc1ccc(NC(=O)NCc2c(C)nn(C)c2C)cc1Cl	-157*
CCN(CC)c1ccc2cc(NC(=O)CCC(=O)O)c(=O)oc2c1	120
Cc1ccc(NC(=O)C2C3/C=C\CCCCC32)cc1C (configuration not stated)	-115*
CCN(CC)c1ccc(C(=O)Nc2cccc(F)c2)cc1	-77*
CCC(=O)c1ccc(N2CCC(C)CC2)c(F)c1	-99*
Cc1ccc(NC(=O)c2ccc(C(=O)c3ccccc3)cc2)nc1	-109*
Cc1cc(C(=O)Cn2cnc3ccccc3c2=O)c(C)n1C1CC1	-109*
S=c1[nH]nc(-c2ccc(Cl)cc2Cl)n1-c1ccccc1	-199*
Cc1cccn2cc(-c3cccc(NC(=O)c4cccs4)c3)nc12	-73*
CN1CCc2nc(NC(=O)c3cccc(OC(F)F)c3)sc2C1	-67*
